Screens deposited in PubChem by several laboratories.
PfHsp40 yeast – restores yeast growth despite PfHsp40 toxicity. S. cerevisiae expressing PfHsp40, growth rescue, ATP luminescence. growth rescue, % at 12.5 µM. hit rate 0.68% among 340,000. AID 504582; in the data active = growth rescue above about 28%, passing the limit was not always enough;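 also: yeast W303a lacking pdr1 and pdr3 grown in galactose medium; growth measured after three days at 30 °C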
RN4220 kill – S. aureus RN4220 growth inhibition | OD600, 16 h | inhibition, % (no concentration beside the values) | hit rate 0.33% among 330,000 | AID 1259311; in the data active = inhibition above about 85%;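 also: plate controls were untreated cells for no effect and reference antibiotic for full effect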
VHR inh abs – inhibitors of human VHR1 phosphatase (DUSP3). P51452. recombinant VHR phosphatase, pNPP absorbance. inhibition, % at 13.3 µM. hit rate 0.52% among 290,000; in the data active = inhibition above about 50%
PrPC TRFRET – cell surface PrPC inhibition, primary TR-FRET screen | P04156 | TR-FRET read-out | inhibition, % at 13.8 µM | hit rate 0.43% among 370,000 | AID 720596; in the data active = inhibition above about 24%; also: 0% = median of the test wells and 100% = reference compound wells
Sa ugtP lethal – growth inhibition of S. aureus ugtP deletion strain | S. aureus RN4220 ugtP deletion, OD600 growth, 16 h | growth inhibition, % (no concentration beside the values) | hit rate 0.54% among 330,000; in the data active = growth inhibition above about 68%;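 also: plate controls were untreated wells for no effect and antibiotic for full effect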
PrPC TRFRET cf – confirmation of inhibitors of cell surface human prion protein | shares compounds with PrPC TRFRET | inhibition, % at 13.8 µM | cell surface PrPC level, TR-FRET | hit rate 65% among 1,500; in the data active = inhibition above about 25%
LD9 cytotox – kills or reduces viability of LD9 cells in PrPc counter-screen; shares compounds with PrPC TRFRET; LD9 cells cytotoxicity, luminescence viability; inhibition, % at 13.8 µM; hit rate 29% among 1,500; in the data active = inhibition above about 9.5%
An asterisk follows results filed as active; x = no result shown. The list is not random: actives were taken first. Their share in the collection is about 1.8%.

SMILES	PfHsp40 yeast	RN4220 kill	VHR inh abs	PrPC TRFRET	Sa ugtP lethal	PrPC TRFRET cf	LD9 cytotox
Cc1cc2sc(C(=O)O)c(C)c2s1	2	1	22	30*	-3	42*	-6
Cc1cc(C)n2nc(C(=O)NN=C/C=C/c3ccccc3)nc2n1	x	3	x	x	8	x	x
NC(=O)c1cn(C2OC(CO)C(O)C2O)c2ncnc(N)c12 (stereo not given)	-2	3	13	56*	-2	58*	40*
O=C(CSc1cccc2cccc(Cl)c12)OCC(=O)N1CCN(C(=O)c2ccco2)CC1	0	2	8	43*	-2	44*	-1
COc1ccc(C(N)=NOC(=O)c2ccco2)cc1OC	x	6	x	x	0	x	x
O=C(NCc1ccncc1)C(=O)NN=Cc1ccccn1	x	2	x	x	-1	x	x
COc1cc2[nH]c(=S)n(NC(=O)c3ccccc3)c(=O)c2cc1OC	4	8	30	36*	18	50*	-4
CO[C@H]([C@H](C)/C=C/N(C)C=O)[C@@H](C)C(=O)CC[C@H](C)[C@H](O)[C@H](C)[C@H]1OC(=O)/C=C/C(C)=C/C[C@H](O)C[C@@H]2C=CC[C@@H](C[C@H](OC)[C@@H](C)[C@@H](OC)C[C@@H](OC)[C@@H]1C)O2	x	x	x	48*	x	39*	26*
CC(C)N1CCc2c(sc(NC(=O)c3ccc(S(=O)(=O)N4CCCCC4C)cc3)c2C(N)=O)C1 (stereo not given)	0	4	18	43*	0	-3	7
COC(=O)[C@@]1(Cc2ccc(OC)cc2)C2c3cc(C(=O)N4CCCC4)n(CCO)c3CC2CN1C(=O)c1ccccc1 (stereo not given in full)	x	3	x	x	2	x	x
NC(=O)CCC1NC(=O)C(CO)NC(=O)c2cc([N+](=O)[O-])cc(I)c2NCCCC(C(N)=O)NC(=O)C(Cc2ccc(O)cc2)NC1=O (stereo not given)	x	5	x	x	4	x	x
O=C(Nc1ccc(Br)cn1)c1ccc(Br)s1	1	-4	15	28*	18	44*	-3
CNC(=O)c1nnsc1S(=O)(=O)c1ccc(Cl)cc1	209*	7	-8	25*	12	-4	80*
CCCCCCCN1CC=CC(c2ccc(OC)cc2)N(Cc2ccc(F)cc2)C(=O)C1Cc1ccccc1 (stereo not given)	x	8	x	x	7	x	x
CCCCCCCCCCCCCCCCn1cc[n+](C)c1	3	101*	0	34*	99*	49*	42*
O=C(O)CSc1ncnc2scc(-c3ccc(Br)cc3)c12	1	6	29	27*	10	24	-3
COCC(=O)Oc1c(Sc2ccccc2[N+](=O)[O-])c(C)nn1C(C)(C)C	2	8	12	-6	7	x	x
Cc1nn(-c2ccccc2)c(Cl)c1/C=C1\SC(=S)N(CCCCCC(=O)O)C1=O	0	37	9	0	18	x	x
CC1CN(C(C)CO)C(=O)c2cccc(NC(=O)C3CC3)c2OC1CN(C)S(C)(=O)=O (stereo not given)	x	4	x	x	3	x	x
COc1cccc(C=NNC(=O)c2cc(-c3cccn3C)n[nH]2)c1O	x	5	x	x	-7	x	x
NC(=O)C1CC2(CC(c3cccc(NC(=O)C4CCC(=O)N4)c3)=NO2)CN1C(=O)COc1ccc(Cl)cc1 (stereo not given)	x	7	x	x	13	x	x
O=C(NC(=S)Nc1ccc(N2CCOCC2)cc1)c1ccccc1	0	4	12	8	46	x	x
CCN(CC)S(=O)(=O)c1ccc2c(c1)nc(CCC(=O)OCC(=O)Nc1cc(Cl)cc(Cl)c1)n2C	3	x	4	28*	x	2	-1
S=C1SCN(Cc2ccccc2)CN1Cc1ccccc1	-1	15	15	10	10	x	x
CC(NC(=O)c1sc2ccccc2c1Cl)C1CCCO1 (stereo not given)	0	7	5	38*	3	44*	-4
SMILES	PfHsp40 yeast	RN4220 kill	VHR inh abs	PrPC TRFRET	Sa ugtP lethal	PrPC TRFRET cf	LD9 cytotox
Cc1cc(C(=O)NN=Cc2cccn2C)no1	x	0	x	x	7	x	x
CCOC1OC(C(=O)N2CCOCC2)=CC(C2CC2)C1CCCO (stereo not given)	x	5	x	x	6	x	x
CC(C)(C)c1ccc(OCCC(=O)Nc2cccc(S(=O)(=O)N3CCCCC3)c2)cc1	1	x	-5	24*	x	20	-1
O=c1c2ccccc2sn1-c1ccc(Cl)cc1	x	x	x	0	x	x	x
CCCc1nc(SCC(=O)Nc2cc(C)on2)c2ccccc2n1	1	4	12	123*	1	120*	-10
CC1CC(C)C(=O)C(C(CC2CC(=O)NC(=O)C2)OC(=O)CC(=O)c2ccccc2)C1 (stereo not given)	0	3	x	85*	0	95*	31*
COC(=O)[C@@]12CCCCN1C(c1ccc(-c3cccc(Cl)c3)c(OC)c1)C1C(=O)N(C)C(=O)C12 (stereo not given in full)	x	6	x	x	4	x	x
COc1ccc(C(=O)Nc2ccc(NC(=O)c3cc(OC)c(OC)c(OC)c3)cn2)cc1	0	-3	12	43*	3	38*	2
Cc1cc(O)cc(O)c1/C=N/NC(=O)c1ccc2c(c1)OCCO2	x	x	x	32*	x	25*	21*
COc1ccc(S(=O)(=O)Nc2ccc(C)cc2)cc1N(C)S(=O)(=O)c1ccc(Cl)cc1	2	0	4	25*	-5	16	3
COc1cccc(C=Nn2c(C3CCCCC3)n[nH]c2=S)c1	x	1	x	x	-11	x	x
CC(=O)O[C@@H]1[C@H]2[C@@H](C[C@@H](C)[C@@H]3C=CC(=O)[C@@]13C)OC(=O)[C@@H]2C	0	x	-4	4	x	x	x
COc1cc(CCCN2C(N)=NCC2Cc2ccc(O)cc2)cc(OC)c1OC (stereo not given)	x	2	x	x	-1	x	x
CCCCn1c(=O)[nH]c(=O)c2c1nc(Cn1ncc(Cl)c(Cl)c1=O)n2CCC	0	x	6	44*	x	43*	71*
N#Cc1cn(C2OC(CO)C(O)C2O)c2ncnc(N)c12 (stereo not given)	-1	x	x	26*	x	30*	40*
Cc1nn(Cc2ccc(Cl)c(Cl)c2)c(C)c1NC(=O)c1cc(-c2ccco2)on1	13	7	4	38*	-13	31*	1
Cc1cc(C)c2sc(NNC(=O)c3ccc(S(=O)(=O)N4CCc5ccccc5C4)cc3)nc2c1	364*	25	-11	29*	28	30*	12*
C=CCOc1ccc(C2NC(=S)NC(c3ccccc3)=C2C(C)=O)cc1OC (stereo not given)	0	0	2	52*	-9	45*	-2
Cc1c(N/N=C(\C#N)C(=O)c2ccccc2)c(=O)n(-c2ccccc2)n1C	0	19	-5	14	14	x	x
Cc1cc([N+](=O)[O-])cc(C)c1OCC(=O)NN=Cc1ccc(OC(=O)c2ccccc2)cc1	x	-1	x	x	3	x	x
O=C1C=C(c2ccc(Oc3ccccc3)cc2)CC(c2ccc(Cl)cc2)C1 (stereo not given)	x	-9	x	x	-4	x	x
C=CCOC(=O)C1=CC(c2ccc(Br)cc2)C(CCCO)C(OCC)O1 (stereo not given)	x	7	x	x	4	x	x
CCc1nc(SCC(=O)N2c3ccccc3Sc3ccccc32)c2ccccc2n1	0	1	25	46*	-1	89*	-8
